Measured values taken from PubChem BioAssay (NCATS).
“And” between values parts separate entries of the source, which are not always exact repeats. Equal entries are not always repeated. Records with an inconclusive call do not appear. Some structures have more than one record in an assay (separate samples or runs), and their calls can disagree. The source made the active and inactive calls. Calls follow the shape of the dose curve; as a rule, active = well fitted inhibition curve with a large enough effect; inconclusive = small, poorly fitted or top-dose-only effect; inactive = flat fitted curve, though single readings scatter.

Assays:
PC49 = assay: qHTS profiling for inhibitors of Plasmodium falciparum proliferation (AID 504749); details: P. falciparum in erythrocytes, SYBR Green DNA, 72 h; series mostly up to 28.7 µM
Summary of the method: (§1)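 Three-day growth assay of blood-stage parasites in erythrocytes (0.3% parasitemia, 2.5% hematocrit) at 37 C, 5% CO2, quantified by SYBR Green DNA staining after overnight detergent lysis.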

SC27B = assay: as above; details: P. falciparum in erythrocytes, SYBR Green DNA, 72 h; series mostly up to 28.7 µM
Summary of the method: as §1

TAB109 = assay: as above; details: P. falciparum in erythrocytes, SYBR Green DNA, 72 h; series mostly up to 28.7 µM
Summary of the method: as §1

TAB113 = assay: as above; details: P. falciparum in erythrocytes, SYBR Green DNA, 72 h; series mostly up to 28.7 µM
Summary of the method: as §1

TAB165 = assay: as above; details: P. falciparum in erythrocytes, SYBR Green DNA, 72 h; series mostly up to 28.7 µM
Summary of the method: as §1

CRL-7250 = normal cell line; assay: Cytotoxic Profiling of Annotated Libraries Using Quantitative High-Throughput Screening (AID 1296008); details: Five cell lines viability, CellTiter-Glo ATP luminescence, 48-72 h; max response: stronger effect = lower value; as to max response: % is scaled to controls: 0 for no effect and ±100 for the full control effect
Summary of the method: (§2)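 Cytotoxicity was measured as CellTiter-Glo ATP luminescence, read after 10 min at room temperature. Compound treatment of the cells lasted 48 or 72 hr at 37 degrees Celsius in a qHTS format.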

HEK293 = assay: as above; details: Five cell lines viability, CellTiter-Glo ATP luminescence, 48-72 h; max response: stronger effect = lower value
Summary of the method: as §2

HaCat [1] = assay: as above; details: Five cell lines viability, CellTiter-Glo ATP luminescence, 48-72 h; max response: stronger effect = lower value
Summary of the method: as §2

KB-3-1 = assay: as above; details: Five cell lines viability, CellTiter-Glo ATP luminescence, 48-72 h; max response: stronger effect = lower value
Summary of the method: as §2

NIH3T3 [2] = assay: as above; details: Five cell lines viability, CellTiter-Glo ATP luminescence, 48-72 h; max response: stronger effect = lower value
Summary of the method: as §2

HACAT [3] = assay: qHTS assay to identify novel small-molecules to repurpose for Merkel cell carcinoma treatment (AID 1296009); details: MCC and control cell lines, CellTiter-Glo viability, 72 h; at 44.8 µM (top of the series) unless noted
Summary of the method: (§3)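 After compound transfer in DMSO, plates were kept 72 hr at 37 degree celsius. Luminescent ATP signal from CellTiter-Glo served as viability measure, normalized against DMSO and no-cell controls.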

MCC-13 = assay: as above; details: MCC and control cell lines, CellTiter-Glo viability, 72 h; series mostly up to 46 µM
Summary of the method: as §3

UISO = assay: as above; details: MCC and control cell lines, CellTiter-Glo viability, 72 h; series mostly up to 46 µM
Summary of the method: as §3

MCC-26 = assay: as above; details: MCC and control cell lines, CellTiter-Glo viability, 72 h; series mostly up to 46 µM
Summary of the method: as §3

MKL-1 = assay: as above; details: MCC and control cell lines, CellTiter-Glo viability, 72 h; series mostly up to 46 µM
Summary of the method: as §3

MKL-2 = assay: as above; details: MCC and control cell lines, CellTiter-Glo viability, 72 h; series mostly up to 46 µM
Summary of the method: as §3

NIH3T3 [4] = assay: as above; details: MCC and control cell lines, CellTiter-Glo viability, 72 h; at 44.8 µM (top of the series) unless noted
Summary of the method: as §3

WaGa = assay: as above; details: MCC and control cell lines, CellTiter-Glo viability, 72 h; series mostly up to 46 µM
Summary of the method: as §3

HEK293T = assay: as above; details: MCC and control cell lines, CellTiter-Glo viability, 72 h; at 44.8 µM (top of the series) unless noted
Summary of the method: as §3

W2 = assay: qHTS profiling for inhibitors of Plasmodium falciparum proliferation (AID 504749); details: P. falciparum in erythrocytes, SYBR Green DNA, 72 h; series mostly up to 28.7 µM
Summary of the method: as §1
Also: nearly all actives have a fitted effect of over 60% in size.
Potency is read from the fitted curve at half-maximal effect.

COC(=O)Nc1nc2ccc(C(=O)c3ccccc3)cc2[nH]1
inactive: Potency (PC49) | Potency (SC27B) | Potency (TAB109) | Potency (TAB113) | Potency (TAB165) | max response (HEK293) -90.7% | max response (HaCat [1]) 4.64% | outcome (HaCat [1]) | outcome (HACAT [3])
active: Potency (CRL-7250) 5.9 µM | Potency (KB-3-1) 0.623 µM | Potency (NIH3T3 [2]) 18.8 µM and 2.64 µM | Potency (MCC-13) 3.72 µM | Potency (UISO) 4.18 µM

CC1=NN(c2ccccc2)C(=O)C1
inactive: Potency (PC49) | Potency (SC27B) | Potency (TAB109) | Potency (TAB113) | Potency (TAB165) | max response (CRL-7250) -10.4% and -10.5% | outcome (CRL-7250) | max response (HaCat [1]) -6.55% | outcome (HaCat [1]) | max response (KB-3-1) 3.2% | outcome (KB-3-1) | max response (NIH3T3 [2]) 2.82% | outcome (NIH3T3 [2]) | outcome (HACAT [3]) | Potency (MCC-13) | Potency (MCC-26) | Potency (MKL-1) | Potency (MKL-2) | outcome (NIH3T3 [4]) | Potency (UISO) | Potency (WaGa)

NC1(c2ccc(-c3nc4ccn5c(=O)[nH]nc5c4cc3-c3ccccc3)cc2)CCC1
inactive: max response (CRL-7250) -3.3% | max response (HaCat [1]) -15.1% | max response (NIH3T3 [2]) -6.67% | Potency (MCC-13) | Potency (MCC-26)
active: Potency (HEK293) 3.32 µM and 2.37 µM and 3.26 µM | Potency (HaCat [1]) 25.9 µM | Potency (KB-3-1) 16.4 µM | Potency (MKL-1) 20.9 µM | Potency (MKL-2) 13.3 µM | Potency (UISO) 13.2 µM | Potency (WaGa) 16.6 µM and 26.6 µM

CO[C@@H]1[C@@H](OC(N)=O)[C@@H](O)[C@H](Oc2ccc3c(O)c(NC(=O)c4ccc(O)c(CC=C(C)C)c4)c(=O)oc3c2C)OC1(C)C
inactive: max response (CRL-7250) 0.852% and -24.9% | outcome (HEK293) | max response (HaCat [1]) 0.197% | outcome (HaCat [1]) | max response (KB-3-1) -7.22% and 9.2% | max response (NIH3T3 [2]) -2.07% and -24% | outcome (HACAT [3]) | outcome (HEK293T) | Potency (MCC-13) | Potency (MCC-26) | Potency (MKL-1) | Potency (MKL-2) | Potency (UISO) | Potency (WaGa)

Clc1ccccc1CN1CCc2sccc2C1
inactive: max response (CRL-7250) -20.6% | outcome (CRL-7250) | max response (HaCat [1]) -7.82% | max response (KB-3-1) 9.17% and -6.26% | max response (NIH3T3 [2]) 1.51% and 3.19% | Potency (MCC-13) | Potency (MKL-1) | Potency (MKL-2) | Potency (UISO) | Potency (WaGa)

CC(C)OC(=O)C(C(=O)OC(C)C)=C1SC=CS1
inactive: Potency (PC49) | Potency (SC27B) | Potency (TAB109) | Potency (TAB113) | Potency (TAB165) | Potency (W2) | outcome (CRL-7250) | max response (HEK293) -6.55% | max response (HaCat [1]) -22% | outcome (HaCat [1]) | max response (KB-3-1) 13.9% | outcome (KB-3-1) | max response (NIH3T3 [2]) 0.152% | outcome (NIH3T3 [2]) | outcome (HACAT [3]) | Potency (MCC-13) | Potency (MCC-26) | Potency (MKL-1) | Potency (MKL-2) | outcome (NIH3T3 [4]) | Potency (UISO) | Potency (WaGa)

CCn1cc(C(=O)O)c(=O)c2cc(F)c(N3CCNCC3)cc21
inactive: Potency (PC49) | Potency (SC27B) | Potency (TAB113) | Potency (TAB165) | max response (CRL-7250) -1.25% and -6.48% | max response (HEK293) -12.4% and -3.6% | max response (HaCat [1]) -20% | outcome (HaCat [1]) | max response (KB-3-1) -20.2% and -20.3% | outcome (KB-3-1) | max response (NIH3T3 [2]) -0.113% and -7.16% | outcome (HACAT [3]) | Potency (MCC-13) | Potency (MKL-1) | Potency (MKL-2) | Potency (UISO) | Potency (WaGa)
active: Potency (W2) 2.56 µM

Cc1ccnc2c1NC(=O)c1cccnc1N2C1CC1
inactive: Potency (PC49) | Potency (SC27B) | Potency (TAB109) | Potency (TAB113) | Potency (TAB165) | Potency (W2) | outcome (CRL-7250) | max response (HEK293) -12% and -5.59% | max response (HaCat [1]) -1.71% | outcome (HaCat [1]) | max response (KB-3-1) 17.8% | outcome (KB-3-1) | max response (NIH3T3 [2]) -5.8% and 2.37% | outcome (HACAT [3]) | Potency (MCC-13) | Potency (MKL-1) | Potency (MKL-2) | Potency (UISO) | Potency (WaGa)

Cc1oc(=O)oc1CN1CCN(c2cc3c(cc2F)c(=O)c(C(=O)O)c2n3C(C)S2)CC1 (stereo unspecified)
active: Potency (SC27B) 8.91 µM | Potency (TAB109) 4.47 µM | Potency (TAB113) 7.94 µM | Potency (TAB165) 5.01 µM | Potency (W2) 4.78 µM
inactive: Potency (PC49) | max response (CRL-7250) -3.57% and 1.83% | max response (HEK293) 0.387% and 0.715% | outcome (HaCat [1]) | max response (KB-3-1) 23.6% | outcome (KB-3-1) | max response (NIH3T3 [2]) -0.29% | outcome (NIH3T3 [2]) | outcome (HACAT [3]) | Potency (MCC-13) | Potency (MCC-26) | Potency (MKL-1) | Potency (MKL-2) | outcome (NIH3T3 [4]) | Potency (UISO) | Potency (WaGa)

CCOCC(O)COc1ccc(NC(=O)CC[S+](C)C)cc1 (stereo unspecified)
inactive: Potency (PC49) | Potency (SC27B) | Potency (TAB109) | Potency (TAB113) | Potency (TAB165) | Potency (W2) | max response (CRL-7250) -11.9% and -0.62% | max response (HEK293) -1.76% and 3.69% | max response (HaCat [1]) 4.61% | outcome (HaCat [1]) | max response (KB-3-1) -5.04% | outcome (KB-3-1) | max response (NIH3T3 [2]) 4.96% and 4.72% | outcome (HACAT [3]) | Potency (MCC-13) | Potency (MCC-26) | Potency (MKL-1) | Potency (MKL-2) | Potency (UISO) | Potency (WaGa)

COc1ccc(C(=O)CC(=O)c2ccc(C(C)(C)C)cc2)cc1
inactive and 11.8 µM (active): Potency (UISO)
inactive and 1.05 µM (active): Potency (MKL-1)
active: Potency (MKL-2) 0.935 µM
inactive: Potency (PC49) | Potency (SC27B) | Potency (TAB109) | Potency (TAB113) | Potency (TAB165) | max response (CRL-7250) -14.9% and 1.38% | max response (HEK293) 1.8% | outcome (HEK293) | max response (HaCat [1]) -14.4% | outcome (HaCat [1]) | max response (KB-3-1) -7.03% and 3.76% | max response (NIH3T3 [2]) -3.73% and 2.63% | outcome (HACAT [3]) | outcome (HEK293T) | Potency (MCC-13) | Potency (MCC-26) | Potency (WaGa)
